# Laboratory results taken from PubChem BioAssay AID1159580 (chemical genetic matrix, 2015).
# “And” between values parts separate entries of the source, which are not always exact repeats. Equal values may be shown once. In all, about 5,500 compounds went through this assay and about 2,000 (36%) were called active. About 18% were inconclusive and are not listed. Rule as the data show it: active = normalized growth mostly below about 0.91 (no sharp cut-off); inconclusive = no clear call, values can overlap the other calls; inactive = mostly above about 0.92. The list shows a part of the results.
# Assay: chemical genetic growth profiling, strain panel (AID 1159580);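 also: tested at 20 µM; growth read once vehicle control cultures reached saturation at 30 °C; 1 = growth at the plate median or of vehicle wells; lower values mean less growth of the strain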
# Settings: S. cerevisiae deletion strains, growth OD
compound,measurement,setting,value
CC1(C)C=Cc2cc3ccc(=O)oc3cc2O1,normalized growth,"locus YAL013W, strain DEP1, stronger effect = lower value",0.986 (inactive)
same,normalized growth,"locus YAL021C, strain ccr4, stronger effect = lower value",0.987 (inactive)
same,normalized growth,"locus YAL026C, strain drs2, stronger effect = lower value",0.963 (inactive)
same,normalized growth,"locus YAL030W, strain snc1, stronger effect = lower value",0.934 (inactive)
same,normalized growth,"locus YBL061C, strain skt5, stronger effect = lower value",0.972 (inactive)
same,normalized growth,"locus YBR009C, strain hhf1, stronger effect = lower value",0.875 (active)
same,normalized growth,"locus YBR021W, strain FUR4, stronger effect = lower value",0.95 (inactive)
same,normalized growth,"locus YBR023C, strain chs3, stronger effect = lower value",0.912 (active)
same,normalized growth,"locus YBR171W, strain sec66, stronger effect = lower value",0.945 (inactive)
same,normalized growth,"locus YBR229C, strain ROT2, stronger effect = lower value",0.995 (inactive)
same,normalized growth,"locus YBR231C, strain swc5, stronger effect = lower value",0.958 (inactive)
same,normalized growth,"locus YBR279W, strain paf1, stronger effect = lower value",0.973 (inactive)
same,normalized growth,"locus YCL011C, strain gbp2, stronger effect = lower value",0.865 (active)
same,normalized growth,"locus YCL016C, strain dcc1, stronger effect = lower value",0.891 (active)
same,normalized growth,"locus YCL029C, strain bik1, stronger effect = lower value",0.967 (inactive)
same,normalized growth,"locus YCL069W, strain vba3, stronger effect = lower value",0.915 (active)
same,normalized growth,"locus YCR088W, strain abp1, stronger effect = lower value",0.927 (inactive)
same,normalized growth,"locus YDL005C, strain med2, stronger effect = lower value",0.96 (inactive)
same,normalized growth,"locus YDL035C, strain GPR1, stronger effect = lower value",0.984 (inactive)
same,normalized growth,"locus YDL040C, strain nat1, stronger effect = lower value",0.962 (inactive)
same,normalized growth,"locus YDL074C, strain BRE1, stronger effect = lower value",0.919 (inactive)
same,normalized growth,"locus YDL101C, strain DUN1, stronger effect = lower value",0.987 (inactive)
same,normalized growth,"locus YDL134C, strain PPH21, stronger effect = lower value",0.947 (inactive)
same,normalized growth,"locus YDL185W, strain tfp1, stronger effect = lower value",0.975 (inactive)
same,normalized growth,"locus YDL192W, strain arf1, stronger effect = lower value",0.958 (inactive)
same,normalized growth,"locus YDR001C, strain nth1, stronger effect = lower value",0.906 (active)
same,normalized growth,"locus YDR069C, strain doa4, stronger effect = lower value",0.958 (inactive)
same,normalized growth,"locus YDR101C, strain arx1, stronger effect = lower value",0.93 (inactive)
same,normalized growth,"locus YDR137W, strain rgp1, stronger effect = lower value",0.849 (inactive)
same,normalized growth,"locus YDR159W, strain sac3, stronger effect = lower value",0.959 (inactive)
same,normalized growth,"locus YDR162C, strain NBP2, stronger effect = lower value",0.976 (inactive)
same,normalized growth,"locus YDR195W, strain ref2",1.07 (inactive)
same,normalized growth,"locus YDR297W, strain sur2, stronger effect = lower value",0.965 (inactive)
same,normalized growth,"locus YDR318W, strain mcm21, stronger effect = lower value",0.935 (inactive)
same,normalized growth,"locus YDR334W, strain swr1, stronger effect = lower value",0.943 (inactive)
same,normalized growth,"locus YDR335W, strain msn5, stronger effect = lower value",0.919 (inactive)
same,normalized growth,"locus YDR388W, stronger effect = lower value",0.971 (inactive)
same,normalized growth,"locus YDR392W, strain spt3, stronger effect = lower value",0.58 (active)
same,normalized growth,"locus YDR502C, strain sam2, stronger effect = lower value",0.914 (active)
same,normalized growth,"locus YEL003W, strain gim4, stronger effect = lower value",0.951 (inactive)
same,normalized growth,"locus YEL037C, strain rad23, stronger effect = lower value",0.95 (inactive)
same,normalized growth,"locus YEL061C, strain CIN8 (second series), stronger effect = lower value",0.931 (inactive)
same,normalized growth,"locus YEL061C, strain CIN8, stronger effect = lower value",0.993 (inactive)
same,normalized growth,"locus YER015W, strain faa2, stronger effect = lower value",0.919 (active)
same,normalized growth,"locus YER016W, strain bim1, stronger effect = lower value",0.965 (inactive)
same,normalized growth,"locus YER110C, stronger effect = lower value",0.96 (inactive)
same,normalized growth,"locus YER111C, strain swi4, stronger effect = lower value",0.958 (inactive)
same,normalized growth,"locus YER155C, strain BEM2 (second series), stronger effect = lower value",0.565 (active)
same,normalized growth,"locus YER155C, strain BEM2, stronger effect = lower value",0.973 (inactive)
same,normalized growth,"locus YER167W, strain BCK2, stronger effect = lower value",0.952 (inactive)
same,normalized growth,"locus YFR010W, strain ubp6, stronger effect = lower value",0.951 (inactive)
same,normalized growth,"locus YGL078C, strain dbp3, stronger effect = lower value",0.968 (inactive)
same,normalized growth,"locus YGL086W, strain mad1, stronger effect = lower value",0.916 (active)
same,normalized growth,"locus YGL167C, strain pmr1, stronger effect = lower value",0.953 (inactive)
same,normalized growth,"locus YGL173C, strain kem1, stronger effect = lower value",0.949 (inactive)
same,normalized growth,"locus YGL227W, strain vid30, stronger effect = lower value",0.934 (inactive)
same,normalized growth,"locus YGL240W, strain doc1, stronger effect = lower value",0.863 (active)
same,normalized growth,"locus YGL248W, strain PDE1, stronger effect = lower value",0.941 (inactive)
same,normalized growth,"locus YGL253W, strain hxk2, stronger effect = lower value",0.971 (inactive)
same,normalized growth,"locus YGR078C, strain PAC10, stronger effect = lower value",0.944 (inactive)
same,normalized growth,"locus YGR135W, strain pre9, stronger effect = lower value",0.907 (inactive)
same,normalized growth,"locus YGR252W, strain gcn5, stronger effect = lower value",0.818 (inactive)
same,normalized growth,"locus YHR013C, strain ard1, stronger effect = lower value",0.865 (inactive)
same,normalized growth,"locus YHR027C, strain rpn1, stronger effect = lower value",0.953 (inactive)
same,normalized growth,"locus YHR030C, strain SLT2, stronger effect = lower value",0.984 (inactive) and 0.846 (active)
same,normalized growth,"locus YHR079C, strain IRE1 (second series), stronger effect = lower value",0.962 (inactive)
same,normalized growth,"locus YHR079C, strain IRE1, stronger effect = lower value",0.818 (active)
same,normalized growth,"locus YHR094C, strain hxt1, stronger effect = lower value",0.964 (inactive)
same,normalized growth,"locus YHR129C, strain ARP1, stronger effect = lower value",0.978 (inactive)
same,normalized growth,"locus YHR142W, strain chs7, stronger effect = lower value",0.834 (active)
same,normalized growth,"locus YHR200W, strain rpn10, stronger effect = lower value",0.954 (inactive)
same,normalized growth,"locus YIL066C, strain RNR3, stronger effect = lower value",0.993 (inactive)
same,normalized growth,"locus YIL073C, strain SPO22, stronger effect = lower value",0.908 (inactive)
same,normalized growth,"locus YIL125W, strain kgd1, stronger effect = lower value",0.935 (inactive)
same,normalized growth,"locus YIR030C, strain dcg1, stronger effect = lower value",0.962 (inactive)
same,normalized growth,"locus YJL092W, strain hpr5, stronger effect = lower value",0.921 (inactive)
same,normalized growth,"locus YJL095W, strain BCK1 (second series), stronger effect = lower value",0.96 (inactive)
same,normalized growth,"locus YJL095W, strain BCK1, stronger effect = lower value",0.901 (inactive) and 0.867 (active)
same,normalized growth,"locus YJL115W, strain asf1, stronger effect = lower value",0.921 (inactive)
same,normalized growth,"locus YJL129C, strain trk1, stronger effect = lower value",0.778 (active)
same,normalized growth,"locus YJL134W, strain LCB3, stronger effect = lower value",0.991 (inactive)
same,normalized growth,"locus YJL154C, strain vps35, stronger effect = lower value",0.933 (inactive)
same,normalized growth,"locus YJL164C, strain tpk1, stronger effect = lower value",0.9 (active)
same,normalized growth,"locus YJL166W, strain qcr8, stronger effect = lower value",0.896 (active)
same,normalized growth,"locus YJL168C, strain set2, stronger effect = lower value",0.976 (inactive)
same,normalized growth,"locus YJL187C, strain SWE1 (second series), stronger effect = lower value",0.959 (inactive)
same,normalized growth,"locus YJL187C, strain SWE1, stronger effect = lower value",0.968 (inactive)
same,normalized growth,"locus YJR043C, strain POL32, stronger effect = lower value",0.972 (inactive)
